{"source": "PubChem BioAssay (NCATS)", "key": {"[1]": {"experiment": "qHTS profiling of the MIPE4 collection as inhibitors of Plasmodium falciparum (3D7) proliferation (AID 743344; call rule not given here)", "details": "P. falciparum 3D7 in erythrocytes, SYBR Green DNA fluorescence, 72 h; at 28.5 µM unless noted", "procedure,_shortened": "(§1)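 Parasite DNA was quantified by SYBR Green I fluorescence (ex 485, em 535 nm) after overnight lysis in saponin/Triton buffer at room temperature. Cultures at 0.3% parasitemia and 2.5% hematocrit were first exposed to compound for 72 h at 37 C; signals were normalised to artemisinin (0.29 uM) and vehicle wells.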"}, "[2]": {"experiment": "qHTS profiling of the MIPE4 collection as inhibitors of Plasmodium falciparum (DD2) proliferation (AID 743345; call rule not given here)", "details": "P. falciparum Dd2 in erythrocytes, SYBR Green DNA, 72 h; at 28.5 µM unless noted", "procedure,_shortened": "as §1"}, "[3]": {"experiment": "qHTS profiling of the MIPE4 collection as inhibitors of Plasmodium falciparum (DD2) proliferation (Rep 2) (AID 743346; call rule not given here)", "details": "P. falciparum Dd2 in erythrocytes, SYBR Green DNA, 72 h; at 28.5 µM unless noted", "procedure,_shortened": "as §1"}, "[4]": {"experiment": "qHTS profiling of the MIPE4 collection as inhibitors of Plasmodium falciparum (HB3) proliferation (AID 743347; call rule not given here)", "details": "P. falciparum HB3 in erythrocytes, SYBR Green DNA, 72 h; at 28.5 µM unless noted", "procedure,_shortened": "as §1"}, "[5]": {"experiment": "High-throughput drug toxicity screening in the BPDCN cell line Cal-1 (AID 1224825; call rule not given here)", "details": "Cal-1 BPDCN cell viability, qHTS; at 45.8 µM (top of the series) unless noted", "procedure,_shortened": "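CellTiter-Glo luminescence after 48 h compound exposure; percent activity scaled with DMSO as 100% and bortezomib (9.2 uM final) as 0%. Cal-1 cells seeded at 500/well in RPMI, 10% FBS, no phenol red.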"}, "[6]": {"experiment": "qHTS assay for measurement of the activity of small molecule inhibitors on Zika virus induced Caspase-3 activity in human iPSC derived neural progenitor cells (hNPCs) (AID 1224857)", "procedure,_shortened": "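Human iPSC-derived neural progenitor cells pretreated 1 hr with compounds, then infected with Zika virus (2 FFU/cell) for 6 hours at 37 C. Caspase-3/7 measured by Caspase-Glo luminescence; % inhibition calculated from induction scaled to uninfected (0%) and infected (100%) wells.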"}, "[7]": {"experiment": "qHTS Screen of the MIPE 4.0 Collection Against Ewings Sarcoma (RDES) (AID 1259252)", "procedure,_shortened": "(§2)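 Log-phase cells in RPMI with 5% FBS attached for 4 h, then received compounds as a titration for 48 h at 37C, 5% CO2. Viability was read by CellTiter-Glo luminescence and normalized to DMSO and no-cell wells.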"}, "[8]": {"experiment": "qHTS Screen of the MIPE 4.0 Collection Against Ewings Sarcoma (TC71) (AID 1259253)", "procedure,_shortened": "as §2"}, "[9]": {"experiment": "qHTS Screen of the MIPE 4.0 Collection Against Ewings Sarcoma (EW8) (AID 1259255)", "procedure,_shortened": "as §2"}, "[10]": {"experiment": "qHTS profiling for inhibitors of Plasmodium falciparum (3D7) proliferation (AID 743322)", "details": "P. falciparum 3D7 proliferation; at 28.7 µM (top of the series)", "procedure,_shortened": "as §1"}, "[11]": {"experiment": "qHTS profiling for inhibitors of Plasmodium falciparum (DD2) proliferation (AID 743323; call rule not given here)", "details": "lower = more inhibition; at 28.7 µM (top of the series)", "procedure,_shortened": "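1536-well qHTS; infected RBCs 0.3% parasitemia/2.5% Hct final; cpd 72 h 37 C 5% CO2; lysis buffer + SYBR Green I, o/n RT dark; FI 485/535; norm. to 0.29 uM artemisinin and DMSO, plate-stack corrected.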"}, "[12]": {"experiment": "qHTS profiling for inhibitors of Plasmodium falciparum (HB3) proliferation (AID 743324)", "details": "Plasmodium falciparum HB3 blood-stage proliferation; at 28.7 µM (top of the series)", "procedure,_shortened": "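SYBR Green fluorescence (485 ex/535 em) of lysed cultures, incubated overnight at room temperature in the dark, quantifies parasite DNA. Infected erythrocytes at 0.3% parasitemia and 2.5% hematocrit were exposed 72 h; values normalized to DMSO and 0.29 uM artemisinin controls.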"}, "[13]": {"experiment": "qHTS assay for measurement of the activity of small molecule inhibitors on Zika virus induced Caspase-3 activity in human astrocytoma cells (AID 1224859)", "procedure,_shortened": "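SNB-19 astrocytoma cells, 250/well, pretreated 1 h with compounds, then Zika virus at 2 FFU/cell for 6 h at 37 C; Caspase-Glo 3/7 luminescence after 30 min; percent inhibition normalised to uninfected and infected controls.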"}}, "note": "Inconclusive results are not listed. The source made the active and inactive calls. Unless noted, calls follow the shape of the dose curve; as a rule, active = well fitted curve in the direction sought with a large enough effect; inconclusive = small, poorly fitted or top-dose-only effect, or another doubt; inactive = no such curve, though single readings can be large; an effect the other way counts as inactive or inconclusive. For Potency in this document: potency is read from the fitted curve at half-maximal effect.", "data": [{"smiles": "C#C[C@]1(O)CC[C@@H]2[C@@H]3CCc4cc(O)ccc4[C@H]3CC[C@@]21C", "values": [{"measurement": "parasite growth, % of DMSO control", "setting": "[1]", "result": 75.9, "unit": "%"}, {"measurement": "parasite growth remaining, % of DMSO control (lower = more inhibition)", "setting": "[2]", "result": 90.7, "unit": "%"}, {"measurement": "parasite growth, % of control (lower = inhibition)", "setting": "[3]", "result": 54.7, "unit": "%"}, {"measurement": "growth, % of control", "setting": "[4]", "result": 89.8, "unit": "%"}, {"measurement": "viability (% of control)", "setting": "[5]", "result": 11.2, "unit": "%"}, {"measurement": "Potency", "setting": "[6]", "result": "inactive"}, {"measurement": "Potency", "setting": "[7]", "result": "18.7 µM (active)"}, {"measurement": "Potency", "setting": "[8]", "result": "16.6 µM (active)"}, {"measurement": "Potency", "setting": "[9]", "result": "20.9 µM (active)"}]}, {"smiles": "COc1cccc2c1C(=O)c1c(O)c3c(c(O)c1C2=O)C[C@@](O)(C(=O)CO)C[C@H]3O[C@H]1C[C@H](N)[C@H](O)[C@H](C)O1", "values": [{"measurement": "remaining parasite growth % (stronger effect = lower value)", "setting": "[10]", "result": -4.47, "unit": "%"}, {"measurement": "activity, percent of control", "setting": "[11]", "result": -1.95, "unit": "%"}, {"measurement": "remaining proliferation (% of control), lower = more inhibition", "setting": "[12]", "result": 4.32, "unit": "%"}, {"measurement": "parasite growth, % of DMSO control", "setting": "[1]", "result": 3.34, "unit": "%"}, {"measurement": "parasite growth remaining, % of DMSO control (lower = more inhibition)", "setting": "[2]", "result": 5.82, "unit": "%"}, {"measurement": "parasite growth, % of control (lower = inhibition)", "setting": "[3]", "result": 5.25, "unit": "%"}, {"measurement": "growth, % of control", "setting": "[4]", "result": 1.64, "unit": "%"}, {"measurement": "viability (% of control)", "setting": "[5]", "result": 4.57, "unit": "%"}, {"measurement": "Potency", "setting": "[6]", "result": "inactive"}, {"measurement": "Potency", "setting": "[13]", "result": "inactive"}, {"measurement": "Potency", "setting": "[7]", "result": "0.187 µM (active)"}, {"measurement": "Potency", "setting": "[8]", "result": "0.0743 µM (active)"}, {"measurement": "Potency", "setting": "[9]", "result": "0.0264 µM (active)"}]}, {"smiles": "CN(C)CC(=O)N1CCC(c2ccc(NC(=O)c3ncc(C#N)[nH]3)c(C3=CCCCC3)c2)CC1", "values": [{"measurement": "parasite growth, % of DMSO control", "setting": "[1]", "result": 12.3, "unit": "%"}, {"measurement": "parasite growth, % of control (lower = inhibition)", "setting": "[3]", "result": 12.3, "unit": "%"}, {"measurement": "growth, % of control", "setting": "[4]", "result": 9.47, "unit": "%"}, {"measurement": "viability (% of control)", "setting": "[5]", "result": 28.6, "unit": "%"}, {"measurement": "Potency", "setting": "[6]", "result": "inactive"}, {"measurement": "Potency", "setting": "[13]", "result": "inactive"}, {"measurement": "Potency", "setting": "[7]", "result": "13.2 µM (active)"}, {"measurement": "Potency", "setting": "[8]", "result": "16.6 µM (active)"}, {"measurement": "Potency", "setting": "[9]", "result": "18.7 µM (active)"}]}, {"smiles": "C[C@@]12C[C@@]3(O)O[C@@H](O1)[C@]1(COC(=O)c4ccccc4)[C@@H]3C[C@@]12O[C@@H]1O[C@H](CO)[C@@H](O)[C@H](O)[C@@H]1O", "values": [{"measurement": "parasite growth, % of DMSO control", "setting": "[1]", "result": 90.9, "unit": "%"}, {"measurement": "parasite growth remaining, % of DMSO control (lower = more inhibition)", "setting": "[2]", "result": 96.7, "unit": "%"}, {"measurement": "parasite growth, % of control (lower = inhibition)", "setting": "[3]", "result": 141, "unit": "%"}, {"measurement": "growth, % of control", "setting": "[4]", "result": 109, "unit": "%"}, {"measurement": "viability (% of control)", "setting": "[5]", "result": 109, "unit": "%"}, {"measurement": "Potency", "setting": "[6]", "result": "inactive"}, {"measurement": "Potency", "setting": "[13]", "result": "inactive"}, {"measurement": "Potency", "setting": "[7]", "result": "inactive"}, {"measurement": "Potency", "setting": "[8]", "result": "inactive"}, {"measurement": "Potency", "setting": "[9]", "result": "inactive"}]}, {"smiles": "CC(=O)SCC(Cc1ccccc1)C(=O)NCC(=O)OCc1ccccc1", "note": "(centres undefined)", "values": [{"measurement": "parasite growth, % of DMSO control", "setting": "[1]", "result": 43.2, "unit": "%"}, {"measurement": "parasite growth remaining, % of DMSO control (lower = more inhibition)", "setting": "[2]", "result": 97.5, "unit": "%"}, {"measurement": "parasite growth, % of control (lower = inhibition)", "setting": "[3]", "result": 60.4, "unit": "%"}, {"measurement": "growth, % of control", "setting": "[4]", "result": 65.1, "unit": "%"}, {"measurement": "viability (% of control)", "setting": "[5]", "result": 4.75, "unit": "%"}, {"measurement": "Potency", "setting": "[6]", "result": "inactive"}, {"measurement": "Potency", "setting": "[13]", "result": "inactive"}, {"measurement": "Potency", "setting": "[7]", "result": "0.59 µM (active)"}, {"measurement": "Potency", "setting": "[8]", "result": "0.833 µM (active)"}, {"measurement": "Potency", "setting": "[9]", "result": "1.05 µM (active)"}]}, {"smiles": "CC1(C)CC(O)CC(C)(C)N1[O]", "values": [{"measurement": "viability (% of control)", "setting": "[5]", "result": 102, "unit": "%"}, {"measurement": "Potency", "setting": "[13]", "result": "inactive"}, {"measurement": "Potency", "setting": "[7]", "result": "inactive"}, {"measurement": "Potency", "setting": "[8]", "result": "inactive"}, {"measurement": "Potency", "setting": "[9]", "result": "inactive"}]}, {"smiles": "CCN(CC)CCCCNc1ncc2c(n1)N(C)C(=O)N(c1c(Cl)c(OC)cc(OC)c1Cl)C2", "values": [{"measurement": "parasite growth, % of DMSO control", "setting": "[1]", "result": 25.2, "unit": "%"}, {"measurement": "parasite growth remaining, % of DMSO control (lower = more inhibition)", "setting": "[2]", "result": 17.7, "unit": "%"}, {"measurement": "parasite growth, % of control (lower = inhibition)", "setting": "[3]", "result": 23.7, "unit": "%"}, {"measurement": "growth, % of control", "setting": "[4]", "result": 11.3, "unit": "%"}, {"measurement": "viability (% of control)", "setting": "[5]", "result": 50.4, "unit": "%"}, {"measurement": "Potency", "setting": "[13]", "result": "inactive"}, {"measurement": "Potency", "setting": "[7]", "result": "20.9 µM (active)"}, {"measurement": "Potency", "setting": "[8]", "result": "20.9 µM (active)"}, {"measurement": "Potency", "setting": "[9]", "result": "18.7 µM (active)"}]}, {"smiles": "CNC(=O)c1cccc(-c2ccc3c(N4CCOC[C@H]4C)nc(N4CCOC[C@H]4C)nc3n2)c1", "values": [{"measurement": "parasite growth remaining, % of DMSO control (lower = more inhibition)", "setting": "[2]", "result": 17.5, "unit": "%"}, {"measurement": "parasite growth, % of control (lower = inhibition)", "setting": "[3]", "result": 9.01, "unit": "%"}, {"measurement": "growth, % of control", "setting": "[4]", "result": 5.12, "unit": "%"}, {"measurement": "viability (% of control)", "setting": "[5]", "result": 20.9, "unit": "%"}, {"measurement": "Potency", "setting": "[6]", "result": "inactive"}, {"measurement": "Potency", "setting": "[13]", "result": "inactive"}, {"measurement": "Potency", "setting": "[7]", "result": "0.0833 µM (active)"}, {"measurement": "Potency", "setting": "[8]", "result": "0.0662 µM (active)"}, {"measurement": "Potency", "setting": "[9]", "result": "0.0935 µM (active)"}]}]}
